Several values for one entry are separate records, joined by “and”; a condition that tells them apart may be missing. Equal values may be shown once. Results filed as inconclusive are left out. Where a call stands in place of a potency, no number is given. Some compounds were tested as several samples or in several runs, with calls that do not always agree. Activity calls are given as the source filed them. Calls come from the whole dose curve; as a rule, active = well fitted activation curve with a large enough effect in the repeat runs; inconclusive = weak or mixed curves; inactive = flat fitted curve, though single readings scatter.
Potency is the fitted concentration of half-maximal effect.

This assay is described as follows: A CellTox Green Cytotoxicity Assay to monitor cytotoxicity in HepG2 cells - 24 hour (AID 1224878). Note: nearly all actives have a fitted effect of over 45% in size. To be noted: CellTox Green fluorescence; series mostly up to 76.8 µM. An excerpt: National Center for Advancing Translational Sciences [NCATS]
NIH Chemical Genomics Center [NCGC]
U.S. Environmental Protection Agency [EPA]
National Institutes of Environmental Health Sciences [NIEHS]
National Toxicology Program [NTP]
Cell-based models are critical for drug discovery. Determining the natural cytotoxic effects resulting from test compounds is an essential research activity. A CellTox Green Cytotoxicity Assay to monitor cytotoxicity in real time of continues cell culture during 40 hours of the compound treatment was used to screen Tox21 10K library compounds in HepG2 cells. CellTox Green Cytotoxicity Assay is a nonlytic, homogeneous, biofluorescent method to measure cytotoxicity in cell culture after experimental manipulation. The assay system uses a proprietary asymmetric cyanine dye that is excluded from viable cells but preferentially stains the dead cell's DNA. […] Viable cells produce no appreciable increases in fluorescence. Therefore, the fluorescence signal produced by the binding interaction with dead cell DNA is proportional to cytotoxicity.
The mixture of HepG2 cell suspension and reagents were dispensed at 600cells/6 ul/well in 1536-well tissue culture treated black solid bottom plates using a Multidrop dispenser. After the assay plates were incubated at a 37 C/5% CO2 incubator for 5 hours, 23 nL of compounds dissolved in DMSO, positive and negative controls was transferred to the assay plate by a pintool work station. The plates were incubated at 37 C for 40 hours. The fluorescence intensity were measured at 0h, 8h, 16h, 24h, 32h and 40h time points using ViewLux plate reader during compound treatment.
`CCCCCCCCCCCCN`: the Potency entry is “inactive and 19.5 µM (active)”. As for `NCCNCCNCCNCCN`, the Potency result was “inactive”. `NC(=O)/N=N/C(N)=O`: the Potency entry was “inactive”. Turning to `C[C@@H]1O[C@@H](OC[C@H]2O[C@@H](Oc3c(-c4ccc(O)c(O)c4)oc4cc(O)cc(O)c4c3=O)[C@H](O)[C@@H](O)[C@@H]2O)[C@H](O)[C@H](O)[C@H]1O`, the Potency result was “inactive”. Then `Cc1ccc(C(=O)O)o1`, with “inactive”; and `CN(C)c1cccc(O)c1`, with “inactive”; and `CC1=C(/C=C/C(C)=C/C=C/C(C)=C/CO)C(C)(C)CCC1`, with “inactive”. Then `CC[Si](OC(C)=O)(OC(C)=O)OC(C)=O`, with “inactive”; and `OC1CCCC1`, with “inactive”; and `CCCCC/C=C\C/C=C\CCCCCCCC(=O)OC`, with “inactive”. For `CCC(=O)O`, the Potency entry is “inactive”. On to `O=C(O)c1ccc([N+](=O)[O-])cc1`, for which the Potency entry was “inactive”.

On to `CC(C)(C)C(=O)C1C(=O)c2ccccc2C1=O`, for which the Potency entry was “inactive”. Under `CCCCCCCCC` stands “inactive”; under `O=S(=O)(O)c1cc(S(=O)(=O)O)c2c(N=Nc3ccccc3)c(O)ccc2c1`, “inactive”; under `CCCCCCCCCCC=CC1CC(=O)OC1=O` (stereo not given), “inactive”. Regarding `O=C(c1cc(O)c(O)c(O)c1)c1ccc(O)c(O)c1O`, the Potency result is “inactive”. Take `CCCCC(CC)COC(C)=O` (stereo not given): the Potency result is “inactive”. Then `CS(=O)(=O)Nc1ccc([N+](=O)[O-])cc1Oc1ccccc1`, with “inactive”.

As to `CCCCOCCOCCOC(=O)CCCCC(=O)OCCOCCOCCCC`, the Potency result was “inactive”.

`ClC1=C(Cl)C(Cl)(Cl)C(Cl)=C1Cl`: the Potency result was “inactive”. Then `CCCCCCOC(C)=O`, with “inactive”; and `CCCCCCCCCCCCOCC1CO1` (stereo not given), with “inactive”; and `CC(=O)[C@@]1(O)CC[C@H]2[C@@H]3CCC4=CC(=O)CC[C@]4(C)[C@H]3CC[C@@]21C`, with “inactive”. Then `NCCc1ccc(O)c(O)c1`, with “inactive”; and `C=C1C2CCC(C2)C1(C)C` (stereo not given), with “inactive”; and `CCCCCCC(C)(C)S`, with “inactive”.

Take `OC[C@@H](O)[C@@H](O)[C@H](O)[C@@H](O)CO`: the Potency result is “inactive”.

For the compound `CCCCC(CC)C(=O)OCCOCCOCCOC(=O)C(CC)CCCC` (stereo not given), the Potency entry was “inactive”. Then `CCc1ccccc1O`, with “inactive”; and `O=S(=O)(O)CCS`, with “inactive”.

As for `Cc1cc(=O)[nH]c(C(C)C)n1`, the Potency entry is “inactive”. As for `COC(=O)c1ccccc1O`, the Potency entry is “inactive”. Regarding `c1ccc2ccccc2c1`, the Potency entry was “inactive”.

For the compound `CC(=O)CCc1ccccc1`, the Potency result was “inactive”. Turning to `OC[C@@H](O)[C@H](O)[C@H](O)[C@@H](O)CO`, the Potency result is “inactive”. Under `CCOC(=O)/C=C\C(=O)OCC` stands “inactive”. For `O=C1N=C(O)CN1/N=C/c1ccc(-c2ccc([N+](=O)[O-])cc2)o1`, the Potency entry was “inactive”. On to `O=C1CCCCC1`, for which the Potency result was “inactive”.

With `Cc1ccc(C)c(C)c1`, the Potency result was “inactive”.

For the origin of these results see PubChem BioAssay (Tox21).
